The nature of experiment [1]: antimalarial activity against Dd2 strain (AID 2302;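 active means growth inhibition above 50% at the single 2 µM test dose, taken to imply half-maximal potency below 2 µM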;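 further: 0% = DMSO untreated growth and 100% = chloroquine plus artemisinin killed control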). To be noted: P. falciparum Dd2 in RBCs, LDH growth readout, 72 h; at 2 µM; hits give high values.
The nature of experiment [2]: human hepatoma cell viability loss – ATP luminescence, cytotoxicity control for P. falciparum antimalarial project, primary screen (AID 2303;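 active means inhibition above 50%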;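 further: 0% = DMSO wells and 100% = digitonin-killed cells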). Conditions: HepG2 viability, 24-48 h, at 10 µM, hits give high values.
The target in experiment [3] is L-lactate dehydrogenase (Plasmodium falciparum (isolate CDC / Honduras)) (UniProt Q27743). Description: PfLDH activity inhibition – cell lysate, 3D7 strain, counter-screen for P. falciparum growth inhibition project (AID 2304).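 Further: 0% = vehicle and 100% = reference inhibitor.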 Conditions: P. falciparum 3D7 crude extract, LDH APAD/NBT absorbance; at 2 µM; hits give high values. For orientation: Counterscreens check selectivity or assay interference.
L-lactate dehydrogenase (Plasmodium falciparum (isolate CDC / Honduras)), sequence (Q27743 whole entry, looked up): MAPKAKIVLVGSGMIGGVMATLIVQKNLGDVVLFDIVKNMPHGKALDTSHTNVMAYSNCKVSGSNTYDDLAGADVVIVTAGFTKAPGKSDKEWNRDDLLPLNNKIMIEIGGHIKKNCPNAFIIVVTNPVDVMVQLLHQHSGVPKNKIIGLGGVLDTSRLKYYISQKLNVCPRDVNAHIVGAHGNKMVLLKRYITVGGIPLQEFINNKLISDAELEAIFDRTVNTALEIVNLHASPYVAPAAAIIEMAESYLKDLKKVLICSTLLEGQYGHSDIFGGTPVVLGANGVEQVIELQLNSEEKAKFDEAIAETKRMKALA

The nature of experiment [4]: inhibition of 3D7 malaria parasite growth – strain 3D7 (AID 2306).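 Further: 0% = DMSO wells and 100% = chloroquine plus artemisinin control wells.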 Conditions: P. falciparum 3D7 erythrocytic growth, LDH absorbance, 72 h; at 2 µM; hits give high values.
In experiment [5] the target is Calcium-dependent protein kinase 1 (Plasmodium falciparum (isolate 3D7)) (UniProt P62344). Description: PfCDPK1 kinase inhibitors, biochemical, TCAMS library (AID 1159585; cut-off not given, nearly all actives have IC50 up to about 0.98 µM;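 further: inhibitors leave more ATP so luminescence rises with inhibition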). To be noted: recombinant PfCDPK1, Kinase-Glo ATP depletion luminescence. On the technique in general: In Kinase-Glo more light means more ATP remaining.
Calcium-dependent protein kinase 1 (Plasmodium falciparum (isolate 3D7)), sequence (P62344 whole entry, looked up): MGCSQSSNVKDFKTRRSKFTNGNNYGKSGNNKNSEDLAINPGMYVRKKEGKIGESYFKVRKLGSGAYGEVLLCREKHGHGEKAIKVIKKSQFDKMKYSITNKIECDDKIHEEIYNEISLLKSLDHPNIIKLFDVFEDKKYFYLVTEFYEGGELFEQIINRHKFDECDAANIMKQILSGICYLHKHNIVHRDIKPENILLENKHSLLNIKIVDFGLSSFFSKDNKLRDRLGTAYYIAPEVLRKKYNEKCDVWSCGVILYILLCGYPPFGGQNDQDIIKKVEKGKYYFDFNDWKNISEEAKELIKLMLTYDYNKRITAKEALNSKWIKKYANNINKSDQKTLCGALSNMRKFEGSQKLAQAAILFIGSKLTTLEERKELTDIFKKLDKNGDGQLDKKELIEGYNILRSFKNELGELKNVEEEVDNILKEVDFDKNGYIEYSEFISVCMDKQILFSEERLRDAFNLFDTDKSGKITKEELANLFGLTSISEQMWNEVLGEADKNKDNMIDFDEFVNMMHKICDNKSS
Experiment [6] concerns the target Plasmodium falciparum protein kinase 6 (PK6, PF3D7_1337100) (UniProt Q8IDW1). Description: PfPK6 kinase inhibitors, biochemical, TCAMS library (AID 1159586). To be noted: recombinant PfPK6, Kinase-Glo ATP depletion luminescence.
The target in experiment [7] is Protein kinase 7 (PK7), Plasmodium falciparum 3D7 (PF3D7_0213400) (UniProt Q7YTF7). Description: inhibition of Plasmodium PK7 catalytic activity – biochemical, TCAMS antimalarial set, Kinase-Glo luminescence (AID 1159587). Conditions: recombinant PfPK7, Kinase-Glo ATP depletion luminescence.
Protein kinase 7 (PK7), Plasmodium falciparum 3D7 (PF3D7_0213400), sequence (Q7YTF7 1-343): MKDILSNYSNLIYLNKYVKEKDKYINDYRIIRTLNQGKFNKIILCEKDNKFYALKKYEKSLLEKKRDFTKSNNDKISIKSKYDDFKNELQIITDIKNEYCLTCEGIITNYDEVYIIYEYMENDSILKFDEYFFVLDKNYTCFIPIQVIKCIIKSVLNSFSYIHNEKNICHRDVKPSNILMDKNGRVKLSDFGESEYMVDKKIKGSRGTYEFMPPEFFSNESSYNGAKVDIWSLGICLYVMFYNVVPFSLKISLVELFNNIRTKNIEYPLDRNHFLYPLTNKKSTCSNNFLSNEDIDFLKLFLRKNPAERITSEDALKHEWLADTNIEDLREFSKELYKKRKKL
In experiment [8] the target is Calcium-dependent protein kinase 4 (Plasmodium falciparum (isolate 3D7)) (UniProt Q8IBS5). Description: PfCDPK4 kinase inhibitors, biochemical, TCAMS library (AID 1159588; cut-off not given, nearly all actives have IC50 up to about 0.91 µM). Conditions: recombinant PfCDPK4, Kinase-Glo ATP depletion luminescence.
Calcium-dependent protein kinase 4 (Plasmodium falciparum (isolate 3D7)), sequence (Q8IBS5 whole entry, looked up): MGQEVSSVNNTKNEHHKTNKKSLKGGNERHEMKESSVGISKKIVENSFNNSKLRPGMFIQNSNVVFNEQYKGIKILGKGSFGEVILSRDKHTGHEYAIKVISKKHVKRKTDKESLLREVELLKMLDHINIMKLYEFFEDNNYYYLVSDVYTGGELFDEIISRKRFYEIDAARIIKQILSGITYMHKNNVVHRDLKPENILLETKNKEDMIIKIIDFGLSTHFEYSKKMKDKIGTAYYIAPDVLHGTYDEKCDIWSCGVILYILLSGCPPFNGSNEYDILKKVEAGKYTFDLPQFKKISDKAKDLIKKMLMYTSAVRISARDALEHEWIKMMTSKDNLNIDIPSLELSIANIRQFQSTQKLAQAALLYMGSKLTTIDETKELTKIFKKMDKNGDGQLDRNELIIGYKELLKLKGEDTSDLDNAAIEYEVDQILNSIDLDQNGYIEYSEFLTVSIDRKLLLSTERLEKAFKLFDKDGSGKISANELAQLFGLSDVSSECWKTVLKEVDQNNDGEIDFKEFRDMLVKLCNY

A number with no mark means an inactive call. For part of these data: Results with a measured potency or affinity are listed apart. Active and inactive are the calls of the source. Unless noted, how the calls were made is not given here.

Plasmodium falciparum protein kinase 6 (PK6, PF3D7_1337100), sequence (Q8IDW1 1-305): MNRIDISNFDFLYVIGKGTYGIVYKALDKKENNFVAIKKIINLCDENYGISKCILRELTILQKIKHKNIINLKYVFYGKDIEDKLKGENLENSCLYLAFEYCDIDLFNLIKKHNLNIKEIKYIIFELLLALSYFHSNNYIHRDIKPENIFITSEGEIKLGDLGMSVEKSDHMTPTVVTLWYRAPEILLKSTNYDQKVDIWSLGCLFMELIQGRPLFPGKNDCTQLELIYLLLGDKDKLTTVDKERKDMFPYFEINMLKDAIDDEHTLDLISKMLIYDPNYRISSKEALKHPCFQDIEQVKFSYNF

On to `Cc1ccc(CNC(=O)[C@H](CC(C)C)Nc2cc(C)nc(Nc3ccccc3)n2)cc1`, for which the values for the growth inhibition in experiment [1] and in experiment [4] were 19% and 97% (active), respectively. Further, the inhibition (commonly the drop in the measured response relative to a control, in per cent) is 12% in experiment [2] and -1% in experiment [3]. In addition, the result in experiment [5], in experiment [6], in experiment [7] and in experiment [8] was inactive.
Regarding `COC(=O)[C@@H](NC(=O)[C@H](Cc1ccc(OC)c(OC)c1)Nc1ccc(C#N)c2ccccc12)c1ccc(O)cc1`, the growth inhibition in experiment [1] was 100% (active); in experiment [4], 101% (active). The inhibition is 6% in experiment [2] and 5% in experiment [3]. Also, the result in experiment [5], in experiment [6], in experiment [7] and in experiment [8] was inactive.
As to `CSc1cccc(Nc2nc3ccc(S(=O)(=O)NC(C)C(C)C)cc3n2[C@H](C)C(C)(C)C)c1` (some centres undefined), the growth inhibition in experiment [1] is 98% (active); in experiment [4], 97% (active). Moreover, the inhibition in experiment [2] was -10%; in experiment [3], 0%. The result in experiment [5], in experiment [6], in experiment [7] and in experiment [8] was inactive.
Turning to `Oc1ccccc1CN1CCC2(CCCN(Cc3ccccc3F)C2)C1` (centres undefined), the growth inhibition in experiment [1] was 83% (active); in experiment [4] it was 98% (active). Besides, the inhibition in experiment [2] is 13%; in experiment [3] it was -2%. In addition, the outcome in experiment [5], in experiment [6], in experiment [7] and in experiment [8] was inactive.
Consider `COc1ccc2nccc([C@@H](O)CN3CCC(NCc4cc5oc(=O)[nH]c5cc4F)CC3)c2c1`, for which the results for the growth inhibition in experiment [1] and in experiment [4] were 4% and 99% (active), respectively. Moreover, the inhibition was -9% in experiment [2] and -2% in experiment [3]. Also, the result in experiment [5], in experiment [6], in experiment [7] and in experiment [8] was inactive.
`O=c1cc(NCCCNCc2ccc(Cl)c(Cl)c2)[nH]c2ccc(Oc3ccccc3)cc12`: the growth inhibition was 29% in experiment [1] and 92% (active) in experiment [4]. In addition, the inhibition is 1% in experiment [2] and 2% in experiment [3]. The outcome in experiment [5], in experiment [6], in experiment [7] and in experiment [8] was inactive.
For `CCOc1ccc2nc(C)cc(NN=Cc3ccccc3Cl)c2c1`, the growth inhibition in experiment [1] is 100% (active); in experiment [4], 101% (active). Further, the inhibition in experiment [2] was 11%; in experiment [3] it was -4%. Besides, the result in experiment [5], in experiment [6], in experiment [7] and in experiment [8] was inactive.
Turning to `CN(C(=O)/C=C/c1ccccc1F)C1CCN(CCCCCNC(=O)/C=C/c2ccc(Cl)c(Cl)c2)CC1`, the growth inhibition in experiment [1] was 59% (active); in experiment [4], 89% (active). Besides, the inhibition in experiment [2] was 73% (active); in experiment [3], -1%. The result in experiment [5], in experiment [6], in experiment [7] and in experiment [8] was inactive.
On to `COc1cc2nc(NCCN3CCOCC3)n3nc(-c4ccccc4)nc3c2cc1OC`, for which the growth inhibition in experiment [1] was 98% (active); in experiment [4] it was 96% (active). For the same compound, the inhibition in experiment [2] was 15%; in experiment [3], -3%. Moreover, the result in experiment [5], in experiment [6], in experiment [7] and in experiment [8] was inactive.
Regarding `O=C(Nc1ccc(Cl)c(Cl)c1)Nc1ccc2nccc(N3CCN(Cc4ccccc4)CC3)c2c1`, the growth inhibition is 100% (active) in experiment [1] and 101% (active) in experiment [4]. Moreover, the values for the inhibition in experiment [2] and in experiment [3] were 31% and 1%, respectively. In addition, the result in experiment [5], in experiment [6], in experiment [7] and in experiment [8] was inactive.
With `CN(Cc1c(Cl)cnn1C)S(=O)(=O)c1ccc2ccccc2c1`, the growth inhibition in experiment [1] was 36%; in experiment [4], 94% (active). Moreover, the inhibition was 7% in experiment [2] and -2% in experiment [3]. Also, the result in experiment [5], in experiment [6], in experiment [7] and in experiment [8] was inactive.
Turning to `Cc1cc(CN2CCCC(OC(c3ccc(F)cc3)c3ccc(F)cc3)C2)ccc1O` (centres undefined), the growth inhibition is 82% (active) in experiment [1] and 89% (active) in experiment [4]. Also, the inhibition was 28% in experiment [2] and 3% in experiment [3]. Moreover, the result in experiment [5], in experiment [6], in experiment [7] and in experiment [8] was inactive.
Regarding `O=C(NC1CC1)c1ccc(N2CCC(Cc3ccccc3)CC2)nc1`, the values for the growth inhibition in experiment [1] and in experiment [4] were 92% (active) and 95% (active), respectively. Further, the results for the inhibition in experiment [2] and in experiment [3] were 13% and 5%, respectively. Moreover, the result in experiment [5], in experiment [6], in experiment [7] and in experiment [8] was inactive.
Regarding `COc1cc2ncnc(Nc3ccc4nc(Cc5ccccc5)[nH]c4c3)c2cc1OC`, the growth inhibition in experiment [1] was 28%; in experiment [4], 87% (active). Moreover, the inhibition was -9% in experiment [2] and 0% in experiment [3]. In addition, the result in experiment [5], in experiment [6], in experiment [7] and in experiment [8] was inactive.
For `CC[C@H](C)CNC(=O)c1ccnc(-c2ccc(CNC3Cc4ccccc4C3)cc2)c1`, the growth inhibition in experiment [1] was 87% (active); in experiment [4], 102% (active). Moreover, the results for the inhibition in experiment [2] and in experiment [3] were 18% and -3%, respectively. The outcome in experiment [5], in experiment [6], in experiment [7] and in experiment [8] was inactive.
For `COc1ccc(CNC2CCN(C)CC2)cc1-c1ccc(S(=O)(=O)NCc2ccccc2)cc1`, the growth inhibition in experiment [1] is 99% (active); in experiment [4], 100% (active). The values for the inhibition in experiment [2] and in experiment [3] were 56% (active) and 5%, respectively. Further, the result in experiment [5], in experiment [6], in experiment [7] and in experiment [8] was inactive.
For `O=C(/C=C/c1ccc(Cl)c(Cl)c1)NCCCCCN1CCC(NC(=S)Nc2ccc(Cl)cc2Cl)CC1`, the growth inhibition in experiment [1] is 47%; in experiment [4] it was 99% (active). Besides, the inhibition in experiment [2] is 53% (active); in experiment [3], -1%. For the same compound, the outcome in experiment [5], in experiment [6], in experiment [7] and in experiment [8] was inactive.
`COc1ccc(-n2nc(C(=O)NCc3ccccc3OC)c3ccccc3c2=O)cc1`: the growth inhibition in experiment [1] was 94% (active); in experiment [4], 102% (active). For the same compound, the inhibition in experiment [2] is 2%; in experiment [3] it was 0%. In addition, the outcome in experiment [5], in experiment [6], in experiment [7] and in experiment [8] was inactive.

Source of the values: PubChem BioAssay.
